Data published in PubChem BioAssay.
Active and inactive are the calls of the source.

Columns and labels:
[1] = binders of probe aFSTL3 on microarray, primary screen, stem cell growth factor project, biochemical, small-molecule microarray, fluorescence 635/667 (AID 1064); conditions: higher = more signal;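 further: measures binding of the biotinylated anti-FSTL3 antibody to printed compounds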
[2] = binders from COS7 lysate, DM2A8 probe, primary screen, torsin A project, cell lysate, small-molecule microarray, fluorescence 635/667 (AID 1065); conditions: higher = more signal, COS7 lysate expressing mutant human TOR1A
[3] = binders of probe aFGF2 on microarray, primary screen, stem cell growth factor project, biochemical, small-molecule microarray, fluorescence 635/667 (AID 1067); conditions: higher = more signal;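 further: measures binding of biotinylated aFGF2 protein to printed compounds on slides; z-score merges feature fluorescence and signal-to-noise across triplicate slides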
[4] = binders of probe aFGF10 on microarray, primary screen, stem cell growth factor project, biochemical, small-molecule microarray, fluorescence 635/667 (AID 1071); conditions: higher = more signal;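 further: score merges 667 nm spot intensity and signal to noise from triplicate slides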
[5] = target: Neurogenic locus notch homolog protein 2 (Homo sapiens) (UniProt Q04721); test: Notch2 binders on small-molecule microarrays, primary screen, biochemical, small-molecule microarray, 635 nm fluorescence, stem cell growth factors (AID 1073); conditions: Notch2 binding, higher = more signal
Neurogenic locus notch homolog protein 2 (Homo sapiens), sequence (Q04721 whole entry, looked up, canonical isoform): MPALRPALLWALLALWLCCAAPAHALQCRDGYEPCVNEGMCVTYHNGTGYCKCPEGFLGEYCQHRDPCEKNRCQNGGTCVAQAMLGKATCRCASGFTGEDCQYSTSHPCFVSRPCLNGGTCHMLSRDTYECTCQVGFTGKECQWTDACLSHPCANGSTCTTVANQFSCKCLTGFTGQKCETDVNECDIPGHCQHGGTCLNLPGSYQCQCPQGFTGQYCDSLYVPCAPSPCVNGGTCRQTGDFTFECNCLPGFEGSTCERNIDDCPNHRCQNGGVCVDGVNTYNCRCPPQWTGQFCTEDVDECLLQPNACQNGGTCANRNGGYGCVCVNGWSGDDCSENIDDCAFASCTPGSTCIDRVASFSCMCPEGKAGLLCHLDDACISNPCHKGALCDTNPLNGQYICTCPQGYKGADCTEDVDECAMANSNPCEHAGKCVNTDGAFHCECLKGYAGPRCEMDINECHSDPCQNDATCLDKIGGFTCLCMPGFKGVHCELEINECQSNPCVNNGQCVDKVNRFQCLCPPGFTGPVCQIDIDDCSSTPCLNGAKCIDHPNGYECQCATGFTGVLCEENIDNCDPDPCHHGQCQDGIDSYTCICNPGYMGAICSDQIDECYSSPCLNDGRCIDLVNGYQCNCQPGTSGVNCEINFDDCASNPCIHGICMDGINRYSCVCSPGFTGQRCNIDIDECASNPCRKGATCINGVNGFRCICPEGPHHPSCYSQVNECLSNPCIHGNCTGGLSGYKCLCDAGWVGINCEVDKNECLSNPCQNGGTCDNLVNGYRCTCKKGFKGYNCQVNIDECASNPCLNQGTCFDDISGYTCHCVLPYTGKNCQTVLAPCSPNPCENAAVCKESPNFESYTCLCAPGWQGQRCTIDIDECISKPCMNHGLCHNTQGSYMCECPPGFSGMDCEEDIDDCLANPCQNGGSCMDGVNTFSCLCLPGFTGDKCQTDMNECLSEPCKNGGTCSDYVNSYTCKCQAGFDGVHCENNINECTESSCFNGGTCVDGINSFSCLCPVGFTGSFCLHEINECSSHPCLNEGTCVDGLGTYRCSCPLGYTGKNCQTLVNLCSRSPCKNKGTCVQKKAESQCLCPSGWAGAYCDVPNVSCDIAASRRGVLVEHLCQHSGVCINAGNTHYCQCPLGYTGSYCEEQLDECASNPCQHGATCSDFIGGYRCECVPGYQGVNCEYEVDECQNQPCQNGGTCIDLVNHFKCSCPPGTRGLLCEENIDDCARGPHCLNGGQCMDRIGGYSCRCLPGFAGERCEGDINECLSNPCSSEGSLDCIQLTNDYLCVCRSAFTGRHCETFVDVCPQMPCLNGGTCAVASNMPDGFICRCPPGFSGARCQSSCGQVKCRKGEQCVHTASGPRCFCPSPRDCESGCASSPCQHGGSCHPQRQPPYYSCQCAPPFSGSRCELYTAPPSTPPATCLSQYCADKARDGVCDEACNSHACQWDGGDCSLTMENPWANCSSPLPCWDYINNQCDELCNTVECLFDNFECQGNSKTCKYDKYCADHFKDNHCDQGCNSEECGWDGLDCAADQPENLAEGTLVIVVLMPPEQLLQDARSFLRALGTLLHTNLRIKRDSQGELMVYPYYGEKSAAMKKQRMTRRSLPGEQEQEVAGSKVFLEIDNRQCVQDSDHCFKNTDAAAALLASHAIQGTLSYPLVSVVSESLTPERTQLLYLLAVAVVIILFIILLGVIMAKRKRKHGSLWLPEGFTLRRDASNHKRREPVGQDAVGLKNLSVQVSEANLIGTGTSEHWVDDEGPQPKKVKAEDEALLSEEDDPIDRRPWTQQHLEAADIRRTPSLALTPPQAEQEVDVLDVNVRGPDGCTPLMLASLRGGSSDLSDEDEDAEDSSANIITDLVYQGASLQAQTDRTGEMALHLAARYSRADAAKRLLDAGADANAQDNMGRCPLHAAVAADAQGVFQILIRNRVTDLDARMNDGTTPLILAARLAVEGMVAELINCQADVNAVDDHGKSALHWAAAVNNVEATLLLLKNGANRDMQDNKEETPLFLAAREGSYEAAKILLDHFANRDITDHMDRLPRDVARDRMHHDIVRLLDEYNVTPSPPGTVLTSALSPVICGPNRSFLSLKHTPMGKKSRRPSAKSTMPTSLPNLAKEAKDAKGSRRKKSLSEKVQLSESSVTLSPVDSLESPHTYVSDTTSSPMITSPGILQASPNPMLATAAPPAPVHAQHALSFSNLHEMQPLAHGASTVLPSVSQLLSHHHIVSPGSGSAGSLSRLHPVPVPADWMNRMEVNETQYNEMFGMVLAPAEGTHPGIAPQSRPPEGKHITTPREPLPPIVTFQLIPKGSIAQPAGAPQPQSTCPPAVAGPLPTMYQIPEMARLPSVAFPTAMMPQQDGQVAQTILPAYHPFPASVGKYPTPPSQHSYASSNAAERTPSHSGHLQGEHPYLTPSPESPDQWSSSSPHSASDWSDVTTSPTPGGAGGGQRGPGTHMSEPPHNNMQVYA

[6] = target: Pro-neuregulin-1, membrane-bound isoform (Homo sapiens) (UniProt Q02297); test: NRG1 binders on small-molecule microarrays, primary screen, psychiatric disease protein project, biochemical, small-molecule microarray, fluorescence 635/667 (AID 1075); conditions: NRG1 binding, 635 nm fluorescence, higher = more signal;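 further: score combines 667 nm spot fluorescence with signal to noise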
[7] = system: Neuregulin-1 EGF-like domain; test: binders of neuregulin-1 EGF-like domain, primary screen, biochemical, small-molecule microarray, 635 nm fluorescence (AID 1081); conditions: small-molecule microarray binding, higher = more signal;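 further: binding of the protein to compounds printed on small-molecule microarray slides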
[8] = FRG1 promoter luciferase signal modulators, primary screen, FRG1 inhibition for FSHD, cell-based, C2C12 myotubes, firefly/Renilla luciferase, luminescence (AID 1084); conditions: higher = more signal, called active from +8 up or from −8 down
[9] = binders of probe aFST on microarray, primary screen, stem cell growth factor project, biochemical, small-molecule microarray, fluorescence 635/667 (AID 1086); conditions: higher = more signal;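 further: score merges 667 nm fluorescence with signal-to-noise of each printed compound spot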
[10] = binders of probe aHhip on microarray, primary screen, stem cell growth factor project, biochemical, small-molecule microarray, fluorescence 635/667 (AID 1087); conditions: higher = more signal;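 further: score merges spot fluorescence at 667nm with spot signal to noise ratio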
[11] = system: PRMT1 (protein arginine N-methyltransferase 1); test: PRMT1 binders on small-molecule microarrays, primary screen, biochemical, small-molecule microarray, 635 nm fluorescence (AID 1088); conditions: small-molecule microarray binding, higher = more signal;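 further: binding of Prmt1 protein to compounds spotted on small-molecule microarray slides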
[12] = yeast growth modulation, basal conditions, primary screen, YJM789 clinical isolate, OD600, 24 h (AID 1089);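 further: growth of clinical yeast isolate S. cerevisiae YJM 789 seeded 1000 cells per well; test concentration not given here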; conditions: S. cerevisiae YJM789 growth, higher = more signal, called active from +8 up or from −8 down
[13] = fission yeast growth modulation, primary screen, strain 972, OD600, 24 h, no modulator (AID 1090);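 further: basal condition with compound alone and no growth modifier present; test concentration not given here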; conditions: S. pombe 972 growth, higher = more signal, called active from +8 up or from −8 down
[14] = S. cerevisiae growth modulation with rapamycin, primary screen, strain BY4716, OD600, 96 h (AID 1091); conditions: higher = more signal, called active from +8 up or from −8 down; further: test concentration not given here
[15] = target: Torsin-1A-interacting protein 2 (Homo sapiens) (UniProt Q8NFQ8); test: LULL1 binders on small-molecule microarray, primary screen, cell lysate, human LULL1 lysate, 635/667 nm fluorescence (AID 1092); conditions: hLULL1 lysate binding, 635 nm fluorescence, higher = more signal;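 further: probe is lysate of COS7 cells overexpressing human LULL1; score merges per-feature 667 nm fluorescence with signal-to-noise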
[16] = E. coli growth modulation, two-sided OD650, primary screen, E. coli filamentation project, strain DRC41, 24 h (AID 1093); conditions: OD650, 24 h, higher = more signal, called active from +8 up or from −8 down;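 further: MC1000 strain lacking acrAB efflux and sulA so SOS filamentation is blocked; test concentration not given here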
[17] = small-molecule microarray binders of probe aLefty2, primary screen, biochemical, biotinylated probe, 635/667 nm fluorescence (AID 1094); conditions: higher = more signal;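 further: score merges spot fluorescence near 667 nm with spot signal-to-noise ratio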
[18] = system: Noggin (protein binding on small-molecule microarray); test: Noggin binders on small-molecule microarray, primary screen, biochemical, 635/667 nm fluorescence (AID 1095); conditions: 635 nm fluorescence, higher = more signal;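 further: score merges 667 nm feature fluorescence with signal to noise over triplicate slides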
[19] = target: Neurogenic locus notch homolog protein 3 (Homo sapiens) (UniProt Q9UM47); test: NOTCH3 binders on small-molecule microarray, primary screen, biochemical, 635/667 nm fluorescence (AID 1096); conditions: NOTCH3 binding, 635 nm fluorescence, higher = more signal
Neurogenic locus notch homolog protein 3 (Homo sapiens), sequence (Q9UM47 whole entry, looked up): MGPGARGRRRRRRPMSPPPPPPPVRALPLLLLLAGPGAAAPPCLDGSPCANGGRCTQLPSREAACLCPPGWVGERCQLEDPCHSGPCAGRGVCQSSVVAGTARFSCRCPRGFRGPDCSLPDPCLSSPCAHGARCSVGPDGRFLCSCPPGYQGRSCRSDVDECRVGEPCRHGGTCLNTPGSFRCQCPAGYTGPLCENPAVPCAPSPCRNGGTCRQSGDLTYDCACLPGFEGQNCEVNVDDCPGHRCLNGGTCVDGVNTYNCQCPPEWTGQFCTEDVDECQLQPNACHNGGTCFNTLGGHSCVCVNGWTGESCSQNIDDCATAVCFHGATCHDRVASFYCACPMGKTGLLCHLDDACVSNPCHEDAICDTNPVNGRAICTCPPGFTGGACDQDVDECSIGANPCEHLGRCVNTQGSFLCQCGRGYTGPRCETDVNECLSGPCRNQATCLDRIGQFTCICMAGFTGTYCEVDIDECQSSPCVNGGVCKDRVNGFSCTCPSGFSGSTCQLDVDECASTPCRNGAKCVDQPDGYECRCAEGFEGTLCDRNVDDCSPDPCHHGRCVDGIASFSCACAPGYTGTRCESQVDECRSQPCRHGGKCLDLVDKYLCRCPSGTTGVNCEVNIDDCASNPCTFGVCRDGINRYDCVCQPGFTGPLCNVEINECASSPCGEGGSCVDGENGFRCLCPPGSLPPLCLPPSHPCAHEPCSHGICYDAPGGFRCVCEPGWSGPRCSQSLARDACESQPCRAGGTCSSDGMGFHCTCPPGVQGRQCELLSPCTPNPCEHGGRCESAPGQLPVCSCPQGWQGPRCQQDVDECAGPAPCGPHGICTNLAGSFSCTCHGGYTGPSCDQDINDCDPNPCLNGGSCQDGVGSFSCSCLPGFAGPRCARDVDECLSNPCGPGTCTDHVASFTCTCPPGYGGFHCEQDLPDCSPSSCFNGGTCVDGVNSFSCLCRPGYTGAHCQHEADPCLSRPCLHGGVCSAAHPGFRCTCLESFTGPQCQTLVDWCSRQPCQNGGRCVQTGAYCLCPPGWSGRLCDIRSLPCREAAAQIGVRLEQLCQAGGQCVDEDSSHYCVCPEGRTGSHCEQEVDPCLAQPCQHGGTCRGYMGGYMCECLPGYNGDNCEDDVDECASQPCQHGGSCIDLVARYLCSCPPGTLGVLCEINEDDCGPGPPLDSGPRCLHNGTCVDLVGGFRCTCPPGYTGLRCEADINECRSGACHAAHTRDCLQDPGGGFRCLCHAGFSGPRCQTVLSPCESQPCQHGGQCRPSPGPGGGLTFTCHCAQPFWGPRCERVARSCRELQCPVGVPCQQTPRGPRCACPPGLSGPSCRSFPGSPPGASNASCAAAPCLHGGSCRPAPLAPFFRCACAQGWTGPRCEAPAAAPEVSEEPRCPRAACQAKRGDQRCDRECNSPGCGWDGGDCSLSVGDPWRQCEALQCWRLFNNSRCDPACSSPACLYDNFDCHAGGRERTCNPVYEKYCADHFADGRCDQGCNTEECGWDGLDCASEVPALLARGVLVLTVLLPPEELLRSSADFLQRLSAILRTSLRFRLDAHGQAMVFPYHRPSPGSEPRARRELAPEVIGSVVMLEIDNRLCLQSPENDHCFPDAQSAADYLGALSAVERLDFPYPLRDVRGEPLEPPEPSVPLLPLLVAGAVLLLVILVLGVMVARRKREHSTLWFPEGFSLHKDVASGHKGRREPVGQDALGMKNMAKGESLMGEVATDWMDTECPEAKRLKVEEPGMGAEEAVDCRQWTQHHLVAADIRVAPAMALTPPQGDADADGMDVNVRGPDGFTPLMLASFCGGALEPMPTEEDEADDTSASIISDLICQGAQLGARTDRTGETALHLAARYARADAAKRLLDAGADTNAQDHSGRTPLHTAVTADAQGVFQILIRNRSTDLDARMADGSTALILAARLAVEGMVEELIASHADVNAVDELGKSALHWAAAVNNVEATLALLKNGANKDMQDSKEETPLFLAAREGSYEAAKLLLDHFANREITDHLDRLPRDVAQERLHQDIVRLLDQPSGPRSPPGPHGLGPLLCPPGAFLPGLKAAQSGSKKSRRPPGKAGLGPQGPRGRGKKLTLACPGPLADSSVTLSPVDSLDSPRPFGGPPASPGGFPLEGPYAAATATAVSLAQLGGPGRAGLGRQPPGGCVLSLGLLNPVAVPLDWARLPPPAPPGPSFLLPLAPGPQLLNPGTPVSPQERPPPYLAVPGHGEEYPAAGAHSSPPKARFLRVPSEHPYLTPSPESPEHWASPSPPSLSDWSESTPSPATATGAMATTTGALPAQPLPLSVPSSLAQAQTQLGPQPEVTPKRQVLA

[20] = small-molecule microarray binders of probe aEGFR, primary screen, biochemical, biotinylated probe, 635/667 nm fluorescence (AID 1097); conditions: higher = more signal;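 further: probe is a biotinylated anti-EGFR antibody binding compounds printed on slides; score combines fluorescence near 667 nm and signal to noise of each spot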

SMILES | composite z-score [1] | composite z-score [2] | composite z-score [3] | composite z-score [4] | composite z-score [5] | composite z-score [6] | composite z-score [7] | z-score [8] | composite z-score [9] | composite z-score [10] | composite z-score [11] | z-score [12] | z-score [13] | z-score [14] | composite z-score [15] | z-score [16] | composite z-score [17] | composite z-score [18] | composite z-score [19] | composite z-score [20]
CCCCCCc1nc(Cc2cc(OC)c(OC)c(OC)c2)c(C)c2c1[Si](C(C)C)(C(C)C)OC2 | -0.491 | 0.0293 | -0.0328 | -0.0482 | -0.0366 | -0.186 | 0.105 | -0.474 (inactive) | -0.0696 | -0.274 | 0.829 | -0.42 (inactive) | -1.61 (inactive) | -0.0746 (inactive) | 0.377 | 1.59 (inactive) | -0.0487 | -0.0156 | -0.143 | 0.0172
C=CCNC(=O)[C@H]1[C@@H]2C(=O)O[C@@H](c3ccccc3)[C@@H](c3ccccc3)N2[C@@H](c2ccc(O)cc2)[C@]12C(=O)Nc1ccc(C#CCC(C(=O)OC)C(=O)OC)cc12 | -0.102 | -0.0975 | -0.0878 | 0.0813 | 0.136 | 0.0652 | 1.19 | -0.32 (inactive) | 0.0765 | -0.261 | 0.526 | 0.357 (inactive) | -0.213 (inactive) | -0.836 (inactive) | 1.13 | 1.44 (inactive) | -0.0478 | 0.614 | -0.112 | -0.102
CC(=O)NCCCC[C@@H]1NC(=O)[C@H]2C[C@@H](C(=O)NCCCCCN)[C@@H](c3ccc(O)cc3)N2C1=O | 0.392 | 0.861 | 0.007 | 0.198 | 1 | 0.0529 | 1.2 | -0.248 (inactive) | 0.418 | 0.141 | 1.07 | 0.447 (inactive) | -0.121 (inactive) | 1.01 (inactive) | 2.05 | -0.475 (inactive) | 0.0158 | 1.35 | 0.284 | 0.0209
COc1ccc([Si](C)(C)[C@@H]2[C@@H](CC(=O)N3CCC[C@H]3CO)O[C@]3(C(=O)N(Cc4cccc(N5C(=O)c6cccc7cccc5c67)c4)c4ccccc43)[C@H]2C)cc1 | -0.401 | 0.342 | -0.0666 | 0.219 | -0.321 | 1.22 | 1.06 | -1.01 (inactive) | 0.019 | -0.0618 | 1.34 | -0.702 (inactive) | -0.487 (inactive) | -0.158 (inactive) | 1.48 | 1.55 (inactive) | -0.0757 | 0.641 | 0.368 | -0.115
COc1cc(Cc2cc3c(c(CCc4ccccc4)n2)[Si](C(C)C)(C(C)C)O[C@H]3c2ccccc2)cc(OC)c1OC | 0.962 | -0.133 | -0.0454 | 0.169 | -0.285 | -0.499 | -0.44 | -0.149 (inactive) | -0.273 | -0.0102 | -0.651 | -2.28 (inactive) | -19.9 (active) | -0.549 (inactive) | -0.355 | -0.637 (inactive) | -0.0284 | -0.288 | -0.446 | -0.129
COc1ccc(CCNC(=O)[C@@]2(c3ccc([N+](=O)[O-])cc3)CC(=O)N(C3CCCCC3)[C@@H]2c2ccc(CO)cc2I)cc1 | 0.897 | 0.0603 | 0.0903 | 0.33 | 0.964 | 0.486 | 0.827 | -1.64 (inactive) | -0.121 | 0.386 | 1.39 | 0.717 (inactive) | 0.0908 (inactive) | 5.88 (inactive) | 2.34 | 0.793 (inactive) | -0.0544 | 0.153 | 0.594 | 0.227
O=C1C2C=CC(C(O)C3CCCCC3)N(Nc3ccccc3F)C2C(=O)N1c1ccccc1 (stereo not given) | 0.967 | 0.619 | 0.257 | 0.682 | 1.66 | 1.93 | 1.31 | -0.227 (inactive) | 1.55 | -0.0617 | 1.55 | 0.968 (inactive) | -0.645 (inactive) | 0.515 (inactive) | 3.24 | 0.256 (inactive) | 0.79 | 0.0994 | 1.02 | 0.239
O=C1C2C=CC(C(O)C3CC=CCC3)N(Nc3ccc([N+](=O)[O-])cc3)C2C(=O)N1c1ccccc1 (stereo not given) | 1.47 | 1.28 | 0.428 | 1.14 | 1.54 | 1.61 | 1.26 | -1.06 (inactive) | 2.28 | 0.0729 | 1.41 | -1.09 (inactive) | 0.531 (inactive) | 2.22 (inactive) | 3.22 | 0.0043 (inactive) | 0.486 | 0.7 | 1.06 | 0.298
O=C(NC1CC1)[C@@H]1c2ccccc2C(=O)N(C2CCCCC2)[C@H]1c1ccc(CO)cc1 | 0.954 | 0.642 | 0.0611 | -0.142 | 0.254 | 1.79 | 1.29 | -0.601 (inactive) | 0.575 | -0.228 | 0.384 | 0.116 (inactive) | -0.0911 (inactive) | 0.0861 (inactive) | 2.76 | 0.398 (inactive) | 0.322 | -0.923 | 0.25 | 0.595
C=CCC(OC(C)=O)[C@@H]1[C@@H](N(Cc2ccc(-c3ccccc3)cc2)C(=O)Cc2ccc(OC)cc2)c2cc(OCCCO)ccc2N1C(=O)c1ccc2ccccc2c1 (stereo not given in full) | -0.286 | 1.09 | -0.0486 | 0.269 | -0.238 | -0.157 | -0.659 | -0.808 (inactive) | 0.544 | -0.283 | 0.238 | -0.675 (inactive) | 0.121 (inactive) | -0.193 (inactive) | 0.622 | -0.584 (inactive) | -0.154 | 0.138 | 0.0678 | -0.17
